The supplement of paper PMC10338343
± gives the standard deviation.

Tests used:
[1] = tested on: MILI (PIWIL2) piRISC loaded with L1MC piRNA (26 nt); assay: pre-steady-state target cleavage rate (min^-1); guide: L1MC piRNA 5'p-UAACUAAAUACUAUGCAAGCUGUAGG; higher = faster piRNA-guided slicing of the target
Method in brief: (§1)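 With or without 500 nM GTSF1 partner protein, 1 nM active affinity-purified piRISC carrying one synthetic guide was mixed with 0.1 nM transcribed, DNA-blocked target RNA library in HEPES–potassium acetate buffer at 33 °C for 0–8 or 0–960 min. Uncleaved targets were sequenced and normalised to depth and to weakly complementary targets, three trials were pooled, and k3 was capped at 0.0001 min^-1. The pre-steady-state cleavage rate came from a burst-and-steady-state fit.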

[2] = tested on: EfPiwi piRISC loaded with L1MC piRNA (26 nt); assay: pre-steady-state target cleavage rate (min^-1); auxiliary factor: 500 nM Ephydatia muelleri Gtsf1; guide: L1MC piRNA 5'p-UAACUAAAUACUAUGCAAGCUGUAGG; MIWI and MILI are mouse PIWI proteins and EfPiwi is from a freshwater sponge; tags in brackets are library labels; higher = faster piRNA-guided slicing of the target
Method in brief: as §1

[3] = auxiliary factor: 500 nM mouse GTSF1
[4] = auxiliary factor: none (no GTSF1)

| Sequence | pre-steady-state target cleavage rate [1, 3] | pre-steady-state target cleavage rate [1, 4] | pre-steady-state target cleavage rate [2] |
| --- | --- | --- | --- |
| UCCUGGAUGAGCUUGCAUAGUAUUUACGUUA | 0.189 ± 0.031 | 0.00682 ± 0.0032 | 0.00466 ± 0.0026 |
| UCCUGCUACAGCUUGCACAGUAUUUAGUUA | 0.157 ± 0.015 | 0.00803 ± 0.0023 | 0.0133 ± 0.0041 |
| UCCUGGAACUAGCUUGCAUAGUAUUUAGUUA | 0.132 ± 0.021 | 0.00841 ± 0.0027 | 0.0126 ± 0.0045 |
| UCCUGCUACACGCUUGCAUAGUAUUUAGUUA | 0.218 ± 0.032 | 0.00682 ± 0.0029 | 0.00609 ± 0.0019 |
| UCCUGCUACAGCUUCCAUUGUAUUUAGUUA | 0.157 ± 0.029 | 0.00322 ± 0.0022 | 0.00266 ± 0.0018 |
| UCCUGGAACAGCUUGCAUAGUAUUUAGUUG [g2:g23:cont:t1G] | 0.252 ± 0.024 | 0.00663 ± 0.0021 | 0.0115 ± 0.0034 |
| UCCUGGAACAGCUUGCAUAGUAUUUAGUUUA | 0.321 ± 0.018 | 0.00981 ± 0.003 | 0.0245 ± 0.0071 |
| UCCUGGUACAGCGUGCAUAGUAUUUAGUUA | 0.225 ± 0.031 | 0.00988 ± 0.0044 | 0.0121 ± 0.004 |
| UCCUCCUACAGCUAGCUUAGUAUUUAGUUA | 0.206 ± 0.017 | 0.00491 ± 0.0019 | 0.00997 ± 0.0038 |
| UCCUCCUACAGCUUGCAUAGUAUUUUAGUUA | 0.273 ± 0.019 | 0.0124 ± 0.0038 | 0.0456 ± 0.014 |
| UCCUGGUAGAGCUUGCAUAGUAUUAAGUUA | 0.207 ± 0.034 | 0.00672 ± 0.0026 | 0.00385 ± 0.0022 |
| UCCUGGAACUGCUUGCAUUGUAUUUAGUUA | 0.177 ± 0.015 | 0.00842 ± 0.0019 | 0.00574 ± 0.0019 |
| UCCUGGAUGUGCUUGCAAAGUAUUUAGUUA | 0.0492 ± 0.011 | 0.00756 ± 0.0024 | 0.00905 ± 0.0036 |
| UCCUGCUACAGCGUGCAUAGUAUUUAGUUA | 0.296 ± 0.02 | 0.00602 ± 0.0024 | 0.0101 ± 0.0026 |
| UCCUCCUACAGGUUGCAUACUAUUUAGUUA | 0.0492 ± 0.009 | 0.00246 ± 0.0023 | 0.00612 ± 0.0018 |
| UCCUGCUACAGGUUGCAUAGUUUUUAGUUA | 0.0345 ± 0.007 | 0.0063 ± 0.0021 | 0.00998 ± 0.0028 |
| UCCUCCAACAGCAUGCAUAGUAUUUAGUUA | 0.282 ± 0.016 | 0.0108 ± 0.0025 | 0.0161 ± 0.0047 |
| UCCUGGUACGCUUGCAUAGUAUUUAGUUA | 0.222 ± 0.034 | 0.0143 ± 0.0047 | 0.00582 ± 0.0027 |
| UCCUGGAUCAGCUAGCAUAGUAAUUAGUUA | 0.152 ± 0.015 | 0.00502 ± 0.0022 | 0.00458 ± 0.0024 |
| UCCUGGAUCAGCUUGCAUAGUAUUUACGUUA | 0.243 ± 0.027 | 0.00431 ± 0.0028 | 0.0133 ± 0.0044 |
| UCCUGGAUGAGCUUGCAUUGUAUUUAGUAA | 0.127 ± 0.021 | 0.00311 ± 0.0025 | 0.00311 ± 0.0025 |
| UCCUCCUACAGCUUGCUUAGUAUUUUGUUA | 0.133 ± 0.016 | 0.0026 ± 0.0026 | 0.00532 ± 0.0028 |
| UCCUCCUACAGCUAGGAUAGUAUUUAGUUA | 0.276 ± 0.015 | 0.00685 ± 0.0019 | 0.0581 ± 0.014 |
| UCCUGGCACAGCUUGCAUAGUAUUUAGUUA | 0.289 ± 0.053 | 0.0117 ± 0.0049 | 0.0252 ± 0.0092 |
| UCCUCCUACAGCUUGCAUUGUAAUUAGUUA | 0.166 ± 0.013 | 0.00423 ± 0.0019 | 0.00753 ± 0.0034 |

| Sequence | pre-steady-state target cleavage rate [1, 3] | pre-steady-state target cleavage rate [1, 4] | pre-steady-state target cleavage rate [2] |
| --- | --- | --- | --- |
| UCCUGCUACAGCUUGGAUUGUAUUUAGUUA | 0.0899 ± 0.011 | 0.00506 ± 0.0023 | 0.00362 ± 0.002 |
| UCCUGGUACACCUAGCAUAGUAUUUAGUUA | 0.201 ± 0.044 | 0.00696 ± 0.0032 | 0.00319 ± 0.0029 |
| UCCUGCUAGAGCUAGCAUAGUAUUUAGUUA | 0.237 ± 0.031 | 0.00417 ± 0.0027 | 0.00618 ± 0.0016 |
| UCCUGGAUGACCUUGGAUAGUAUUUAGUUA | 0.14 ± 0.013 | 0.00594 ± 0.0024 | 0.00325 ± 0.0032 |
| UCCUGGAUGUGCUUAGCAUAGUAUUUAGUUA | 0.124 ± 0.015 | 0.00625 ± 0.0028 | 0.00497 ± 0.0028 |
| UCCUCCUACAGCUUGCAUACUAUUUAGUUA | 0.088 ± 0.013 | 0.00383 ± 0.0021 | 0.00904 ± 0.0032 |
| UCCUGGUGCAGCUUGCAUAGUAUUUAGUUA | 0.287 ± 0.017 | 0.0103 ± 0.0029 | 0.0864 ± 0.018 |
| UCCUGGAUCAGCAAGCAUAGUAUUUAGUUA | 0.231 ± 0.021 | 0.00449 ± 0.0021 | 0.0107 ± 0.0038 |
| UCCUGCUUGAGCUUGCAUAGUAUUUAGUAA | 0.172 ± 0.021 | 0.00365 ± 0.0027 | 0.00772 ± 0.0023 |
| UCCUGGAUCAGGUUGCAUAGUAUUUUGUUA | 0.101 ± 0.015 | 0.00364 ± 0.0028 | 0.00406 ± 0.0022 |
| UCCUCCAACAGCUUGCAUACUAUUUAGUUA | 0.0905 ± 0.012 | 0.00321 ± 0.0025 | 0.00961 ± 0.0032 |
| UCCUGGUACACCUUGCAUAGUAUUUAGUUA | 0.147 ± 0.026 | 0.00607 ± 0.0034 | 0.00345 ± 0.0027 |
| UCCUCCAUGAGCUUGCAUAGUAUUUAGUAA | 0.169 ± 0.018 | 0.00406 ± 0.0021 | 0.00588 ± 0.0024 |
| UCCUGGAUGUGCGUGCAUAGUAUUUAGUUA | 0.107 ± 0.012 | 0.0107 ± 0.0032 | 0.00405 ± 0.0027 |
| UCCUGGAUCAGCUGUGCAUAGUAUUUAGUUA | 0.232 ± 0.017 | 0.0109 ± 0.0034 | 0.0791 ± 0.016 |
| UCCUGGAUCAGCUUGCUUAGUAAUUAGUUA | 0.212 ± 0.022 | 0.00689 ± 0.0022 | 0.0988 ± 0.033 |
| UCCUGGAUGUGCUUCAUAGUAUUUAGUUA | 0.046 ± 0.01 | 0.00455 ± 0.002 | 0.00929 ± 0.0056 |
| UCCUGGUACAGCAUGCAUAGUAUUUAGUUA | 0.268 ± 0.02 | 0.0158 ± 0.004 | 0.0111 ± 0.0041 |
| UCCUCCUACAGCUUGCAUAGUAUUUAUGUUA | 0.162 ± 0.023 | 0.00611 ± 0.0025 | 0.00546 ± 0.0027 |
| UCCUGCUUGAGCUUGCAUAGUAUUUAGUUA | 0.22 ± 0.019 | 0.00599 ± 0.0022 | 0.00861 ± 0.0024 |
| UCCUCCUACACCUUGGAUAGUAUUUAGUUA | 0.182 ± 0.026 | 0.00508 ± 0.0023 | 0.00658 ± 0.0029 |
| UCCUGGAAGAGGUUGCAUAGUAUUUAGUUA | 0.233 ± 0.012 | 0.0116 ± 0.0031 | 0.00538 ± 0.0032 |
| UCCUGGAUCAGCAUGCAUAGUAUUUAGUAA | 0.246 ± 0.012 | 0.00355 ± 0.0026 | 0.00497 ± 0.0029 |
| UCCUGCAACAGCUAGCAUAGUAUUUAGUUA | 0.289 ± 0.02 | 0.0104 ± 0.0028 | 0.0145 ± 0.004 |
| UCCUGGAACAGCUUGGAUAGUAUUUUGUUA | 0.203 ± 0.034 | 0.00404 ± 0.0026 | 0.00249 ± 0.0021 |
